Only some compounds are listed: those with a hit (about 3.2% of all), similar ones and a draw of the others.
GDH-TPI counter-1 = GDH-TPI coupling enzyme inhibitors, primary screen, artefact control for M. tuberculosis FBA inhibitor project, biochemical, absorbance, full deck. actives 1.2% (n = 360,000). GDH-TPI coupled enzyme counterscreen, NADH absorbance. AID 588335, 2011. inhibition, % at 4.8 µM; in the data active = inhibition above about 30%;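 note: 0% = DMSO wells and 100% = wells lacking the enzyme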
PrPC surface inh = inhibitors of human cell surface prion protein PrPC, primary screen, cell-based, TR-FRET; TR-FRET read-out; AID 720596, 2013; actives 0.43% (n = 370,000); Major prion protein (Homo sapiens), P04156; inhibition, % at 13.8 µM; in the data active = inhibition above about 24%; note: 0% = median of the test wells and 100% = reference compound wells
FBA Mtb inh = Mtb FBA enzyme inhibitors, primary screen, biochemical, fluorescence, strain H37Rv. purified M. tuberculosis FBA, fluorescence read-out. inhibition, % at 1 µM. actives 2.3% (n = 360,000). AID 588726, 2011; in the data active = inhibition above about 27%;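 note: 0% = vehicle and 100% = reference inhibitor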
Target sequence (P9WQA3 whole entry, looked up): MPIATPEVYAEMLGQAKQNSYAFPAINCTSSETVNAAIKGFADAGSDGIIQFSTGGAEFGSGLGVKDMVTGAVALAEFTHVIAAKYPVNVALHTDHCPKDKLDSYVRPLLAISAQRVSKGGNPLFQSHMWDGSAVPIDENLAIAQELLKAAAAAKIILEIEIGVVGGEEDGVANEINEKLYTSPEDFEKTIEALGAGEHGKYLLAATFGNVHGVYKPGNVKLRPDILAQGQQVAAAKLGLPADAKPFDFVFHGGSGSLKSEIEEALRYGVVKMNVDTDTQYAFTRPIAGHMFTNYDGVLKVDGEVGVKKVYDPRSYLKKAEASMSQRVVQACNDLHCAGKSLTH
TcdB inh = TcdB glycohydrolase inhibitors, primary screen, biochemical, single point, plate reader | actives 0.24% (n = 350,000) | AID 652162, 2013 | inhibition, % at 9.99 µM | TcdB glycohydrolase enzymatic assay
Y pestis TopoI = Yersinia pestis topoisomerase I inhibitors, primary screen, biochemical, cleavage product accumulation, plate reader, single point | DNA topoisomerase I (Yersinia pestis CO92) | actives 0.064% (n = 360,000) | Y. pestis Topo-I cleavage product accumulation | activity, % at 10 µM; in the data active = activity above about 50%, passing the limit was not always enough
Mtb FBA inh conf = M. tuberculosis aldolase blockers, biochemical, fluorescence, strain H37Rv, confirmation; shares compounds with FBA Mtb inh; purified M. tuberculosis FBA, fluorescence read-out; inhibition, % at 1 µM; actives 78% (n = 5,600); AID 651616, 2012; in the data active = inhibition above about 27%;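 note: 0% = vehicle wells and 100% = reference inhibitor wells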
GDH-TPI counter-2 = GDH-TPI coupling enzyme inhibitors, artefact control for M. tuberculosis FBA inhibitor project, biochemical, fluorescence, high throughput | actives 81% (n = 5,600) | GDH-TPI coupled enzyme counterscreen | inhibition, % at 1 µM | shares compounds with FBA Mtb inh
An asterisk follows results filed as active; / = not tested or not shown; + = active, no number. Cut-off read from the data, not from the text of the source, unless noted: active = inhibition above about 10%; inactive = the rest.

SMILES	GDH-TPI counter-1	PrPC surface inh	FBA Mtb inh	TcdB inh	Y pestis TopoI	Mtb FBA inh conf	GDH-TPI counter-2
CCN(c1cccc(C)c1)S(=O)(=O)c1ccc2c(c1)oc(=O)n2C	2	15	79*	1	6	49*	46*
COc1ccc(-c2cc3nc(-c4ccccc4)cc(N4CCCC(O)C4)n3n2)cc1 (configuration not stated)	-8	-5	79*	1	17	10	-4
NC(=O)CSc1oc(-c2ccc(F)cc2)nc1S(=O)(=O)c1ccccc1	9	0	62*	/	-1	158*	89*
N#Cc1ccc(-c2ccc(OCC(O)CN3CCCCC3)cc2)cc1 (configuration not stated)	7	3	58*	1	1	116*	81*
O=C(N/N=C/c1cccs1)c1ccccn1	23	-4	-1	/	5	/	/
O=C(O)COc1ccc(/C=C/c2ccc3cccc([N+](=O)[O-])c3n2)cc1	26	-31	-4	2	-6	/	/
Nc1c(C(=O)NCC2CCCO2)c2nc3ccccc3nc2n1-c1ccccc1 (configuration not stated)	8	-6	108*	/	31	87*	73*
CNC(=O)C[C@@H]1CC[C@H]2[C@@H](COc3ccc(NC(=O)c4cccc(OC)c4)cc3C(=O)N2C)O1	/	/	/	-7	/	/	/
CCC1CCCN1Cn1cnc2c([nH]c3ccc(C)cc32)c1=O (configuration not stated)	11	-4	41*	/	2	+	+
Cc1cc2oc(=O)cc(CN3CCOCC3)c2cc1C	18	0	-3	/	-6	/	/
CCCCCCSc1cccc(-c2nc3ccccn3c2NCc2ccccc2)c1	14	6	42*	-1	-7	101*	66*
Cc1c(NCc2cccnc2)cccc1C(=O)O	-2	-4	100*	-1	-6	112*	100*
COc1ccc(C2CC3(O)NC(=O)C(C#N)(C3C)C2(C#N)C#N)cc1 (configuration not stated)	-19	-2	-2	-1	3	/	/
COc1ccc(NC(=O)Nc2ccc3c(c2)CC(=O)N([C@H](C)CO)C[C@H](C)[C@H](CN(C)C(=O)Nc2ccccc2)O3)cc1	/	/	/	0	/	/	/
CCN1[C@@H]2c3ccc(-c4ccc(OC)cc4)c(=O)n3C[C@@H]2[C@@H](CO)[C@@H]1C(=O)NC1CCC1	/	/	/	-2	/	/	/
Cc1ccc(S(=O)(=O)N(C)C[C@@H]2Oc3ccc(NC(=O)Cn4cnnn4)cc3CC(=O)N([C@@H](C)CO)C[C@H]2C)cc1	/	/	/	0	/	/	/
CCOC(=O)N1CCC(NC(=O)c2ccc3c(c2)N(Cc2ccccc2)CCS3)CC1	0	-5	28*	2	19	65*	62*
COc1ccc(NC(=O)C2Cc3c(-c4ccc5c(c4)OCO5)ccnc3O2)cc1 (configuration not stated)	-1	2	46*	0	20	21	12*
Nc1c(O)cccc1C(=O)O	1	-15	40*	-11	1	+	193*
CC(C)NC(=O)N(C)C[C@H]1OCCCC[C@@H](C)Oc2ccc(NS(=O)(=O)c3ccc(F)cc3)cc2C(=O)N([C@@H](C)CO)C[C@@H]1C	/	/	/	2	/	/	/
Cc1ccc(Oc2coc3cc(O)ccc3c2=O)cc1	17	9	40*	-2	4	53*	57*
CCCCc1c(C)c(C#N)c2[nH]c3ccccc3n2c1=O	10	1	77*	/	-8	-4	-5
N#C/C(=C\c1ccc(F)cc1)c1n[nH]c(Cn2cncn2)n1	20	-7	4	/	0	/	/
COC(=O)/C(=N/Nc1ccc(C)cc1)N1CCCc2ccccc21	23	14	-1	-19	12	/	/
Cc1csc2ncc(C(=O)NCc3ccccn3)c(=O)n12	36*	0	65*	0	-1	175*	147*
SMILES	GDH-TPI counter-1	PrPC surface inh	FBA Mtb inh	TcdB inh	Y pestis TopoI	Mtb FBA inh conf	GDH-TPI counter-2
C[C@H](NC(=O)C[C@H]1C[C@H]2c3cc(N(C)C)ccc3O[C@H]2[C@@H](CO)O1)c1ccccc1	/	/	/	-40	/	/	/
COC(=O)c1cc(C)nc(N)c1C#N	3	2	108*	/	-2	128*	82*
O=C(NCc1ccco1)C(=O)NN=Cc1ccccc1O	/	9	/	-1	/	/	/
Cn1cnc(S(=O)(=O)N2C[C@H](O)COC[C@H]3O[C@@H](CC(=O)NC4CCC4)CC[C@@H]32)c1	/	/	/	0	/	/	/
CC1(C)CC(NC(=O)COc2ccc3c4c(c(=O)oc3c2)CCCC4)CC(C)(C)N1	17	2	52*	0	-1	+	+
COc1ccccc1-c1ccc([C@H]2[C@@H](C#N)N(C(=O)C3CC3)[C@H]2CO)cc1	/	/	/	0	/	/	/
CC1(C)CC(=O)c2cc(OCC(=O)N3CCOCC3)ccc2O1	15	3	48*	/	1	+	+
COc1ccc(S(=O)(=O)Nc2ccc3c(c2)C(=O)N([C@H](C)CO)C[C@@H](C)[C@@H](CN(C)C(=O)c2ccncc2)OCCCC[C@@H](C)O3)cc1	/	/	/	1	/	/	/
C/C(N)=C(/C#N)C(=O)COC(=O)c1cccc2ccccc12	5	-4	28*	2	-1	73*	55*
O=c1cc(-c2cccnc2)oc2c1ccc1ccccc12	0	11	45*	1	9	+	186*
CC(=O)Oc1ccc(C2C3=C(CC(C)(C)CC3=O)Nc3cc4c(cc32)OCCO4)cc1 (configuration not stated)	43*	6	47*	1	-7	72*	63*
COc1ccc2nc3oc(C(=O)NCc4cccs4)cc3cc2c1	24	5	32*	/	4	2	-4
CCC(=O)N1C[C@@H](C)[C@@H](OC)CN(C)C(=O)c2ccc(NC(=O)NC(C)C)cc2OC[C@@H]1C	/	/	/	-1	/	/	/
CCOC(=O)N1CCC(NC(=O)CSCc2nc(-c3sccc3C)oc2C)CC1	16	/	40*	/	9	1	-1
Cc1c(CCCl)c(Cl)n2c(nc3ccccc32)c1C#N	0	2	3	1	-6	/	/
CCN(C(=O)COC(=O)c1cc2ccccc2cc1O)C1CCS(=O)(=O)C1 (configuration not stated)	-7	2	-1	/	12	/	/
C[C@H]1CCCCO[C@H](CN(C)S(=O)(=O)c2ccccc2)[C@@H](C)CN([C@@H](C)CO)C(=O)c2cc(NC(=O)CCCN(C)C)ccc2O1	/	/	/	2	/	/	/
CCCc1cc(=O)oc2cc(C)cc(OCC(=O)NC(Cc3c[nH]c4ccc(O)cc34)C(=O)O)c12 (configuration not stated)	0	-6	19	-1	-8	/	/

Screens from PubChem.
